# Measurements published in the supplement of paper PMC10849652.
# Targets with a hit are over-represented here; the source holds about 7,900 in all. About 0.6% of all pairs of compound and target were hits. Values without a mark were called inactive.
# Compound: CC1=C(C(CC(=O)N1)C2=CC=C(C=C2)C(F)(F)F)C(=O)NC3=C(C=C4C(=C3)C=NN4)F
# Test: log2 fold change, soluble protein after heating vs DMSO (PISA); higher = thermal stabilisation; K562 cells, 10 uM, 30 min; active = over 0.2 and 3.5 SD of the protein, either way, in both replicates (recomputed)
# Procedure, shortened: (§1)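 K562 cells (2×10^6 cells/mL) were treated with 10 μM compound for 30 min, and aliquots were heated for 3 min over 48°C-58°C. Pooled aliquots were extracted in PBS with 0.5% NP-40 at 4°C, and the supernatant after 21,000xg for 90 min was measured by TMTpro 16plex LC-MS/MS with channel sums equalised. Reported thermal stability, relative to control samples and from duplicates, is a log2 fold change.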
# Chain of UniProt Q9UPY8 (Q9UPY8 whole entry, looked up): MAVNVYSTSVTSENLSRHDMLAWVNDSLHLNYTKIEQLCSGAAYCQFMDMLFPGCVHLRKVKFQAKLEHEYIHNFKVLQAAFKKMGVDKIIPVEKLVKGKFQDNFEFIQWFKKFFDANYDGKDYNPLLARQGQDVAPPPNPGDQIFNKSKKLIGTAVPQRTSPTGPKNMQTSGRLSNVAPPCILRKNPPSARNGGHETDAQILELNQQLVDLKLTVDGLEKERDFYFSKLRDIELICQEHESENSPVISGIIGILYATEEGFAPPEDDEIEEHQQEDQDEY
# Chain of UniProt Q8NEZ4 (Q8NEZ4 whole entry, looked up): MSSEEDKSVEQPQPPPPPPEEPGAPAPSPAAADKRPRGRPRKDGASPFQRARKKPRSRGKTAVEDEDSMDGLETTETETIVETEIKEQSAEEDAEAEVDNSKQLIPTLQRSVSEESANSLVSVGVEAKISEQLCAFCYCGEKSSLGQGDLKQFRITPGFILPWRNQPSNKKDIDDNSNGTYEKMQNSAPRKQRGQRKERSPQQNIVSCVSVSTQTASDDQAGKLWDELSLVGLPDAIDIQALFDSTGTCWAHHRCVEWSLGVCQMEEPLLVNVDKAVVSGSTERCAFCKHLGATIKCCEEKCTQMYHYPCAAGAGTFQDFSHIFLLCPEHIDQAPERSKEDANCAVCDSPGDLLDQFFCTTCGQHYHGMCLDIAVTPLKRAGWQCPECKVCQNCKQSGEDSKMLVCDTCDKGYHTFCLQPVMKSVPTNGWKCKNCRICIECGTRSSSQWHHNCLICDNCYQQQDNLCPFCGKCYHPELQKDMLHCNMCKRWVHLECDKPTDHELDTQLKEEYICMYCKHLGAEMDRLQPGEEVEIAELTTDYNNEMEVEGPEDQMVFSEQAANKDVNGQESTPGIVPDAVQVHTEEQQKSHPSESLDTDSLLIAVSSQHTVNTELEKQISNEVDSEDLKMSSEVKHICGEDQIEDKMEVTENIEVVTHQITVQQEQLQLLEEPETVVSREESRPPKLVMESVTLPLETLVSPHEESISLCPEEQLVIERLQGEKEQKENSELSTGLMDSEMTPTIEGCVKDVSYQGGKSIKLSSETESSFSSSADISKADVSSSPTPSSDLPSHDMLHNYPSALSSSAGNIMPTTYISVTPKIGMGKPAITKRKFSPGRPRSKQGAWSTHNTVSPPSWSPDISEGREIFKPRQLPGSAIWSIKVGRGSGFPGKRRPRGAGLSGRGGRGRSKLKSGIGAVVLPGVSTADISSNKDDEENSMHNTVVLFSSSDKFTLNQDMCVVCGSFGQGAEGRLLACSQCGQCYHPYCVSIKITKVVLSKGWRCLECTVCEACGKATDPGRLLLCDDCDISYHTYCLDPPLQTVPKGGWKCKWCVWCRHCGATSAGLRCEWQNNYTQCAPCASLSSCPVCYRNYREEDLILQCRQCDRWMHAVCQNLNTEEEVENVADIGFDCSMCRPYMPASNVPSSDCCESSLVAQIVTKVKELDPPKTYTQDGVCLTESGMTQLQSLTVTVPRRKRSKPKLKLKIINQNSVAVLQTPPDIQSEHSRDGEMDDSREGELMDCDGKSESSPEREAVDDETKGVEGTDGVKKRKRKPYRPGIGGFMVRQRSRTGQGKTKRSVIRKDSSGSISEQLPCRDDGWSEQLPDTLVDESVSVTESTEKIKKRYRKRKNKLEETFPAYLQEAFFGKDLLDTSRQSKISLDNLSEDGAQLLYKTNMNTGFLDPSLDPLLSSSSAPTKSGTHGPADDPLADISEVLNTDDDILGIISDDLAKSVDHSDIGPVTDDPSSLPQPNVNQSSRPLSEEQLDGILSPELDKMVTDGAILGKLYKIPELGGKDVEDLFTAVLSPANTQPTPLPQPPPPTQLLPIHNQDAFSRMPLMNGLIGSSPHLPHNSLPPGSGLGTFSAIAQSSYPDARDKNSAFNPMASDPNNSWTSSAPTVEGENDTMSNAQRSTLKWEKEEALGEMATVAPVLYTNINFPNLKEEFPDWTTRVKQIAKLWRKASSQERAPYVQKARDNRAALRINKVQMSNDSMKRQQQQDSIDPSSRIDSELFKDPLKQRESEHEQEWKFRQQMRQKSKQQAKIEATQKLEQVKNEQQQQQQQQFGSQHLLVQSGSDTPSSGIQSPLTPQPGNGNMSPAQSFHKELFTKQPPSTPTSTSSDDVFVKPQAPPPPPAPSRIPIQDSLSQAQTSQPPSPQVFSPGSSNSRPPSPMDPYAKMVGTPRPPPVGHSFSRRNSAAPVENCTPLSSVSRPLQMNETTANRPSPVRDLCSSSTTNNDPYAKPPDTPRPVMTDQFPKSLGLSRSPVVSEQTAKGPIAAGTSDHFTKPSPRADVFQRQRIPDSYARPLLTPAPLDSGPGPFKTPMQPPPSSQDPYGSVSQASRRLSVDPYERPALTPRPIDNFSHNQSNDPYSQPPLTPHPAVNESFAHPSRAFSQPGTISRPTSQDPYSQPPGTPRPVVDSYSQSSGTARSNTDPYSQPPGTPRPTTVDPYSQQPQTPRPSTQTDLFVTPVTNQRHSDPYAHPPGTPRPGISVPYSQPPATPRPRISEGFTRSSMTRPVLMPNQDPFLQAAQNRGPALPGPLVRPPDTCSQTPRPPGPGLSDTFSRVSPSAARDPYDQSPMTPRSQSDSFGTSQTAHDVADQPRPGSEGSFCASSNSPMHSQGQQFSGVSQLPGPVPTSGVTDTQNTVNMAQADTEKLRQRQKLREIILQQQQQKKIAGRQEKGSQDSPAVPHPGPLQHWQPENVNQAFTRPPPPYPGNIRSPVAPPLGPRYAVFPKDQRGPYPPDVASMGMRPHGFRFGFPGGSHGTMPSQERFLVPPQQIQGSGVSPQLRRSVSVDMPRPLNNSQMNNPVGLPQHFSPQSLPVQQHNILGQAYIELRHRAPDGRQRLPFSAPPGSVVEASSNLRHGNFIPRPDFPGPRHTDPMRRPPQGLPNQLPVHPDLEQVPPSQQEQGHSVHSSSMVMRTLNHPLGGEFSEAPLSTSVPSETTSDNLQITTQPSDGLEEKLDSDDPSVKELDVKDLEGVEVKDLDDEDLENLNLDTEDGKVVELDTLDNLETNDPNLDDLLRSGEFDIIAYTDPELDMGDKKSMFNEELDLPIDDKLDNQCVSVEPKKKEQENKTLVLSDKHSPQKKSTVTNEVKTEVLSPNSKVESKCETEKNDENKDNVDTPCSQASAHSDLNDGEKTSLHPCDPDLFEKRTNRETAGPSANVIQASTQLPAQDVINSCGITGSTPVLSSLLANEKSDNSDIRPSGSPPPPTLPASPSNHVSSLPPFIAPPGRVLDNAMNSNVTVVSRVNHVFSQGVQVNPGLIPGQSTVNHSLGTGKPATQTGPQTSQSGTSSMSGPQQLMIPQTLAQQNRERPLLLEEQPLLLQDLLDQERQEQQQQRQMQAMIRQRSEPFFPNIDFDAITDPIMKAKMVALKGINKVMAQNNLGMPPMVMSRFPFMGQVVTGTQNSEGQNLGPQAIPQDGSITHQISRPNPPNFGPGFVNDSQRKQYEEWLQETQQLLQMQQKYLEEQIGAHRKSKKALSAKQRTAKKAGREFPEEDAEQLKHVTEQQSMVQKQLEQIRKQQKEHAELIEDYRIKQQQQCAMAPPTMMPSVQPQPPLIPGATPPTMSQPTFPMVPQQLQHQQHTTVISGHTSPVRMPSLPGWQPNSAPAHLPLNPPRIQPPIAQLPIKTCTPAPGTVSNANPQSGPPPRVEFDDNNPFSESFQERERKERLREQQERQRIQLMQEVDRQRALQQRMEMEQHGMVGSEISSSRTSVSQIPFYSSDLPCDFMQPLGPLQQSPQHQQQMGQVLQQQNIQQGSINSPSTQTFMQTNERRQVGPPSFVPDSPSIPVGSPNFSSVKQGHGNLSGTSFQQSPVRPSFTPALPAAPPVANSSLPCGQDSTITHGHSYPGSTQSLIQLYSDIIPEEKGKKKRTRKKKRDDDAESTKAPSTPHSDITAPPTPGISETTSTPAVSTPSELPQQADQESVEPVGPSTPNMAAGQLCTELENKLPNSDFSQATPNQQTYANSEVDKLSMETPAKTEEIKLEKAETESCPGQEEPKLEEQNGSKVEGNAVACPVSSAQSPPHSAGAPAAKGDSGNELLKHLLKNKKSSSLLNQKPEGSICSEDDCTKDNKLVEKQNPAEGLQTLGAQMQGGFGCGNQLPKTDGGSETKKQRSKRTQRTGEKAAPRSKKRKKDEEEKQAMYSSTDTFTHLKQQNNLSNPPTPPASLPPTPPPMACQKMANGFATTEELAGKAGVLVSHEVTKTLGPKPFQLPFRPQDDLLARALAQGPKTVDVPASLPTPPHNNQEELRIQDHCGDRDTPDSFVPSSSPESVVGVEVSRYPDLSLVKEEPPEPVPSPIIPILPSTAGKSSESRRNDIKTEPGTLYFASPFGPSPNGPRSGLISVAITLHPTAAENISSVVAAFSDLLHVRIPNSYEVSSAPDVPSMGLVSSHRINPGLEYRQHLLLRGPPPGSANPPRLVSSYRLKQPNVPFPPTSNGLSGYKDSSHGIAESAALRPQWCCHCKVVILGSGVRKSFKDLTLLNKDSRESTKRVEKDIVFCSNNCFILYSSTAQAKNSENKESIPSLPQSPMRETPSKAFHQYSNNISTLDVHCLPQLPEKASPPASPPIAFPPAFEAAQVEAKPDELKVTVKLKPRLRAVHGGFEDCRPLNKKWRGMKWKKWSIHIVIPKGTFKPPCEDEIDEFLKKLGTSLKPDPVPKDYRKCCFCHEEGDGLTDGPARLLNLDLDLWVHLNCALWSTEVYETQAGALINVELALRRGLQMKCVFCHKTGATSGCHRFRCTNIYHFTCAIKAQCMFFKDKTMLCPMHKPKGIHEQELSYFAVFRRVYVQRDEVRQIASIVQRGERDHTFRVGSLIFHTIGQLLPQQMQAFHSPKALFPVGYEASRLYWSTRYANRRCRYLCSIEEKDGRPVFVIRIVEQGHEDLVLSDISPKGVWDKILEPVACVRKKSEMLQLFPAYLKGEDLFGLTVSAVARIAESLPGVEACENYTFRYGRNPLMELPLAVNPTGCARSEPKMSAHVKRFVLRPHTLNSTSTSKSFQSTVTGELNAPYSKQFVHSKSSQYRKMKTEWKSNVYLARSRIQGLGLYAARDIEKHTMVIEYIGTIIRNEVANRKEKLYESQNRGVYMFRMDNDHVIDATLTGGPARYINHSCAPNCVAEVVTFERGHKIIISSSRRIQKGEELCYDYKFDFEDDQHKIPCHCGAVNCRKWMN
row,Target,log2 fold change
1,LMBRD1 (UniProt Q9NUN5),0.088
2,MCOLN3 (UniProt Q8TDD5),0.03
3,MARCHF3 (UniProt Q86UD3),-0.058
4,ITM2C (UniProt Q9NQX7),-0.368
5,MAP4K4 isoform 6 (UniProt O95819),-0.033
6,MAP4 isoform 5 (UniProt P27816),0.298
7,LPIN3 isoform 2 (UniProt Q9BQK8),-0.019
8,LOX (UniProt P28300),0.144
9,IKZF1 isoform 2 (UniProt Q13422),-0.041
10,MAPRE3 isoform 2 (UniProt Q9UPY8),0.029
11,MED29 (UniProt Q9NX70),-0.08
12,MAGED1 isoform 2 (UniProt Q9Y5V3),0.019
13,LYN isoform 2 (UniProt P07948),-0.113
14,KMT2C isoform 3 (UniProt Q8NEZ4),0.002
15,MFSD1 isoform 6 (UniProt Q9H3U5),0.017
16,MAP3K20 isoform 2 (UniProt Q9NYL2),0.01
17,KLHL18 (UniProt O94889),0.026

# Compound: CC1=C(C2=C(C=C1)C(=O)C3=CC=CC=C3N2CCCN)C
# Test: as above
# Procedure, shortened: as §1
row,Target,log2 fold change
1,LMBRD1 (UniProt Q9NUN5),-0.086
2,MCOLN3 (UniProt Q8TDD5),0.08
3,MAP4K4 isoform 6 (UniProt O95819),0.143
4,IKZF1 (UniProt R9R4D9),0.385
5,IGFBP3 isoform 2 (UniProt P17936),-0.095
6,LPIN3 isoform 2 (UniProt Q9BQK8),0.099
7,MFAP3 (UniProt P55082),-0.111
8,ING5 (UniProt Q8WYH8),0.03
9,MAPK11 (UniProt Q15759),0.103
10,LSR isoform 3 (UniProt Q86X29),-0.106
11,IKZF1 isoform 2 (UniProt Q13422),0.418 (active)
12,MAPRE3 isoform 2 (UniProt Q9UPY8),0.109
13,MFSD12 isoform 3 (UniProt Q6NUT3),-0.066
14,LEPROT (UniProt O15243),0.092
15,LMNA isoform 2 (UniProt P02545),-0.128
16,IP6K1 (UniProt Q92551),0.095
17,KMT2C isoform 3 (UniProt Q8NEZ4),0.049
18,MFSD1 isoform 6 (UniProt Q9H3U5),0.08
19,MAP3K20 isoform 2 (UniProt Q9NYL2),-0.071
20,LRRCC1 (UniProt Q9C099),0.109
21,KXD1 (UniProt Q9BQD3),0.057
22,KLHL18 (UniProt O94889),0.088
